PubChem BioAssay (EPA / NIEHS)
Results filed as inconclusive are left out. Calls of active or inactive are those of the source. The calls were made as follows, unless noted: active = hit-call score of the fitted dose curve at least 0.9, where 1 is the maximum; inactive = score below 0.9.

How the values were obtained:
[1] = BSK_4H_Eotaxin3: BioMAP Diversity Plus: 4H Assay for Eotaxin 3 Biomarker Activity (AID 2283000); settings: primary human endothelial cells (HUVEC); actives raise or lower the signal
Procedure, shortened: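 ELISA quantitation of CCL26 (Eotaxin-3) protein from chemically dosed human vascular endothelial cells at 24 h; increases and decreases both scored relative to DMSO-treated baseline.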

[2] = read-out: Intercellular Adhesion Molecule 1 (ICAM1), ICAM1 (gene 3383); assay: BSK_3C_ICAM1: BioMAP Diversity Plus: 3C Assay for Intercellular Adhesion Molecule 1 (ICAM1) Biomarker Activity (AID 2283003); settings: primary human endothelial cells (HUVEC); actives raise or lower the signal
Procedure, shortened: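 Chemicals are dosed onto primary human umbilical vein endothelium (3C system). After 24 h, ICAM-1 is measured by ELISA, and responses are fitted bidirectionally relative to DMSO.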

[3] = read-out: Monokine induced gamma interferon (MIG), CXCL9 (gene 4283); assay: BSK_3C_MIG: BioMAP Diversity Plus: 3C Assay for Monokine induced gamma interferon (MIG) Biomarker Activity (AID 2283021); settings: primary human endothelial cells (HUVEC); actives raise or lower the signal;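 as to AC50: MIG protein level measured by immunoassay in the treated endothelial cultures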
Procedure, shortened: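 Endothelial primary cells (human umbilical vein) are dosed with test chemical in the 3C system. MIG levels are measured by ELISA at 24 h and fitted in both directions relative to DMSO.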

[4] = read-out: Urokinase-type plasminogen activator receptor (uPAR), PLAUR (gene 5329); assay: BSK_4H_uPAR: BioMAP Diversity Plus: 4H Assay for Urokinase-type plasminogen activator receptor (uPAR) Biomarker Activity (AID 2283030); settings: primary human endothelial cells (HUVEC); actives raise or lower the signal
Procedure, shortened: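 Endpoint derived via bidirectional curve fitting against DMSO baseline; readout was ELISA detection of uPAR on umbilical vein endothelial cells at 24 h post-treatment, with SRB-stained parallel cultures assessing cytotoxicity.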

[5] = read-out: Monokine induced gamma interferon (MIG), CXCL9 (gene 4283); assay: BSK_BE3C_MIG: BioMAP Diversity Plus: BE3C Assay for Monokine induced gamma interferon (MIG) Biomarker Activity (AID 2283035); settings: primary human bronchial epithelial cells; actives raise or lower the signal
Procedure, shortened: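 Dose cells (human primary bronchial epithelial), incubate 24 h, quantify MIG by ELISA, then fit concentration–response in both directions relative to DMSO control.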

[6] = read-out: Plasminogen activator inhibitor-1 (PAI1), SERPINE1 (gene 5054); assay: BSK_BE3C_PAI1: BioMAP Diversity Plus: BE3C Assay for Plasminogen activator inhibitor-1 (PAI1) Biomarker Activity (AID 2283037); settings: primary human bronchial epithelial cells; actives raise or lower the signal
Procedure, shortened: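 Values derive from bidirectional fitting against DMSO baseline of PAI-1 levels, measured by ELISA in human bronchial epithelial cells 24 h after compound addition.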

[7] = read-out: urokinase plasminogen activator (uPA), PLAU (gene 5328); assay: BSK_BE3C_uPA: BioMAP Diversity Plus: BE3C Assay for urokinase plasminogen activator (uPA) Biomarker Activity (AID 2283038); settings: primary human bronchial epithelial cells; actives raise or lower the signal
Procedure, shortened: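 Using confluent primary human lung bronchial epithelial cultures, we dosed chemicals, waited 24 h, then ran a uPA ELISA, fitting bidirectionally against DMSO.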

[8] = read-out: Tissue plasminogen activator (tPA), PLAT (gene 5327); assay: BSK_BE3C_tPA: BioMAP Diversity Plus: BE3C Assay for Tissue plasminogen activator (tPA) Biomarker Activity (AID 2283041); settings: primary human bronchial epithelial cells; actives raise or lower the signal
Procedure, shortened: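 Gain- or loss-of-signal in tPA, measured by ELISA, derived by bidirectional fitting against DMSO. Cells: human primary bronchial epithelial; read at 24 h after chemical dosing.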

[9] = read-out: serum amyloid A (SAA), SAA1 (gene 6288); assay: BSK_CASM3C_SAA: BioMAP Diversity Plus: CASM3C Assay for serum amyloid A (SAA) Biomarker Activity (AID 2283049); settings: primary human coronary artery smooth muscle cells; actives raise or lower the signal;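 also: SAA protein level quantified by ELISA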
[10] = read-out: Thrombomodulin, THBD (gene 7056); assay: BSK_CASM3C_Thrombomodulin: BioMAP Diversity Plus: CASM3C Assay for Thrombomodulin Biomarker Activity (AID 2283051); settings: primary human coronary artery smooth muscle cells; actives raise or lower the signal;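 also: thrombomodulin protein level measured by ELISA 24 h after dosing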
[11] = ATG_ERE_CIS: Attagene CIS-FACTORIAL HepG2 Assay for Estrogen Response Element (ERE) (AID 2282940); settings: HepG2 ERE cis-reporter, Attagene RNA transcript; actives raise or lower the signal
Procedure, shortened: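 Readout: reporter mRNA induction by RT-PCR, FAM-labelled primer extension, HpaI digestion and capillary electrophoresis, 24 h after dosing transfected HepG2 cells. Endogenous transcription factors act on cis-element-regulated reporters. Gain or loss fitted against DMSO.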

[12] = target: Bile acid receptor (Homo sapiens) (UniProt Q96RI1); assay: ATG_FXR_TRANS: Attagene TRANS-FACTORIAL HepG2 Assay for Farnesoid X Receptor (FXR) (AID 2282979; active = hit-call score of the fitted dose curve at least 0.9, where 1 is the maximum;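 also: hits raise reporter mRNA above DMSO so AC50 marks FXR activation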); settings: HepG2 Attagene TRANS FXR-GAL4 reporter transcription
Procedure, shortened: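 After 24 h chemical treatment of transfected HepG2 cells, GAL4-UAS reporter transcripts driven by an exogenous FXR-GAL4 fusion were measured by RT-PCR and capillary electrophoresis. Increases over DMSO were fitted.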

[13] = target: Estrogen receptor beta (Homo sapiens) (UniProt Q92731); assay: OT_ER_ERbERb_1440: Odyssey Thera (OT) 24-hour HEK293T Protein-Complementation Assay for Estrogen Receptor-beta/-beta Homodimer (AID 2283380; active = hit-call score of the fitted dose curve at least 0.9, where 1 is the maximum;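 also: scored as signal increase over DMSO baseline for both agonists and antagonists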)
Procedure, shortened: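 HEK293T cells stably expressing ER beta LBD (aa 310-547) homodimer fragment-complementation reporter, dosed 24 h. Cells formaldehyde-fixed, Draq5-stained; gain in nuclear (agonist) or nuclear plus cytoplasmic (antagonist) fluorescence versus DMSO read by laser scanning cytometry.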

[14] = target: Retinoic acid receptor RXR-alpha (Homo sapiens) (UniProt P19793); assay: OT_NURR1_NURR1RXRa_0480: Odyssey Thera (OT) 8-hour HEK293T Protein Complementation Assay for Nurr1/retinoid X receptor (RXR) (AID 2283385; active = hit-call score of the fitted dose curve at least 0.9, where 1 is the maximum)
Procedure, shortened: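 Interaction of bait and prey reconstitutes a functional reporter, whose fluorescence was measured in HEK293T cells dosed with compound for 8 hours. Signal gain relative to DMSO defined the single endpoint.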

[15] = target: Retinoic acid receptor RXR-alpha (Homo sapiens) (UniProt P19793); assay: OT_NURR1_NURR1RXRa_1440: Odyssey Thera (OT) 24-hour HEK293T Protein Complementation Assay for Nurr1/retinoid X receptor (RXR) (AID 2283386; active = hit-call score of the fitted dose curve at least 0.9, where 1 is the maximum)
Procedure, shortened: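 Steps: fragment-tagged Nurr1 and RXRα expressed in HEK293T; compounds added; after 24 h, complemented reporter quantified by fluorescence intensity; signal increase over DMSO fitted as the single endpoint.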

[16] = ACEA_AR_agonist_AUC_viability: ACEA Biosciences xCELLigence Real-Time Cell Analysis on Androgen Receptor Agonism for Viability (AID 2283775; active = hit-call score of the fitted dose curve at least 0.9, where 1 is the maximum)
Procedure, shortened: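 22Rv1 cells; impedance growth kinetics; 8-pt 1:4 dilutions from 100 uM top final, ≤0.5% DMSO; n = 2; 80 h read; AUC viability, loss-of-signal vs DMSO.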

[17] = ACEA_AR_antagonist_AUC_viability: ACEA Biosciences xCELLigence Real-Time Cell Analysis on Androgen Receptor Antagonism for Viability (AID 2283776; active = hit-call score of the fitted dose curve at least 0.9, where 1 is the maximum;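 also: 22Rv1 human prostate cancer cells growing on impedance electrode plates; area under impedance growth curve at 80 h after dosing as viability; hits lower the growth signal relative to DMSO meaning cytotoxicity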)
Procedure, shortened: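 Impedance read-out (RT-CES): area under growth curve at 80 h post-dose, loss of signal scored vs DMSO baseline. 22Rv1 cells; 8-pt 1:4 series, top 100 uM final, ≤0.5% DMSO; biological duplicate.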

[18] = target: Estrogen-related receptor gamma (Homo sapiens) (UniProt P62508); assay: ATG_ERRg_TRANS: Attagene TRANS-FACTORIAL HepG2 Assay for human Estrogen-Related Receptor gamma (ERRg) (AID 2282977; active = hit-call score of the fitted dose curve at least 0.9, where 1 is the maximum;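 also: hits increase reporter signal over DMSO so potencies reflect activators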); settings: HepG2 Attagene TRANS reporter, ERRg transactivation
Procedure, shortened: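 Induction of reporter transcripts through a chimeric NR-Gal4 protein is quantified in transfected human HepG2 liver cells after 24 h chemical exposure, using RT-PCR with capillary electrophoresis detection and DMSO as baseline.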

[19] = CCTE_Harrill_HTTr_Viability_MCF7: CCTE's 6-hour Cell Viability Assessment for the High-Throughput Transcriptomics (HTTr) Platform, in MCF-7 cells cultured in DMEM + 10% fetal bovine serum, Harrill Lab (AID 2284010)
Procedure, shortened: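 Read-out is propidium iodide gain of signal by high-content imaging, reflecting membrane integrity loss. Measurements are taken 6 h after dosing, eight concentrations per chemical, with DMSO serving as baseline for bidirectional curve fitting.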

[20] = CCTE_Harrill_HTTr_Apoptosis_MCF7: CCTE's 6-hour Apoptosis Assessment for the High-Throughput Transcriptomics (HTTr) Platform, in MCF-7 cells cultured in DMEM + 10% fetal bovine serum, Harrill Lab (AID 2284011)
Procedure, shortened: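 Apoptosis in MCF-7 cells grown in DMEM with 10% fetal bovine serum was scored after a six hour exposure by high content imaging of caspase-3/7 activation (CellEvent Caspase 3/7 Green), with DMSO serving as negative control and baseline.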

Measured: AC50

Sequence of Estrogen receptor beta (Homo sapiens) (Q92731 whole entry, looked up, the tested form may be a part): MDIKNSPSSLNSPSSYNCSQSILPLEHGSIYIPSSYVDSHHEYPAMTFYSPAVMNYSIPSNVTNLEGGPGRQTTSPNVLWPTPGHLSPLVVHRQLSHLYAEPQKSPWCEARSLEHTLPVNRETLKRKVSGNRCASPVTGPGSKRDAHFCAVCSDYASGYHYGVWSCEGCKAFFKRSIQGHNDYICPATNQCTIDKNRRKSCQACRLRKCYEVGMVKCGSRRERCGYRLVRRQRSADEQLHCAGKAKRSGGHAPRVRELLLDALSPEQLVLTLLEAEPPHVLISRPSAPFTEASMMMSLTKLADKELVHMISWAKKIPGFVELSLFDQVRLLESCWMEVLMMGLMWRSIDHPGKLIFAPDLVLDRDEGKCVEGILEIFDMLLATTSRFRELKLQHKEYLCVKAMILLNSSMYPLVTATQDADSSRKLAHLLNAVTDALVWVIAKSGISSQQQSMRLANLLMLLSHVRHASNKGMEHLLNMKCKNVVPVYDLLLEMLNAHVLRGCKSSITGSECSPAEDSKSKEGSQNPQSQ
Sequence of Retinoic acid receptor RXR-alpha (Homo sapiens) (P19793 whole entry, looked up, the tested form may be a part): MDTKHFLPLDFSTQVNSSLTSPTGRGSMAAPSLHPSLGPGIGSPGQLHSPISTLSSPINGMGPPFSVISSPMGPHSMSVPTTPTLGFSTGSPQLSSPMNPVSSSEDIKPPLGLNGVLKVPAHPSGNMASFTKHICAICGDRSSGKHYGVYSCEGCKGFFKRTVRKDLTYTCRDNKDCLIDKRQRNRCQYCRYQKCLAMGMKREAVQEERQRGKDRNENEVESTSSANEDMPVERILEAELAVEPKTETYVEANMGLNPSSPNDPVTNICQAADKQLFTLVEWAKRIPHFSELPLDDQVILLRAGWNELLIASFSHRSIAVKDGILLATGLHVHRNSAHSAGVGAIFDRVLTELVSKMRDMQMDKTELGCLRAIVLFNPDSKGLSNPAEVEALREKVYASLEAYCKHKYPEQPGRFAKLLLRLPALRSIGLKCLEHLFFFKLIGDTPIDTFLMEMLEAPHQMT
Sequence of Estrogen-related receptor gamma (Homo sapiens) (P62508 whole entry, looked up, the tested form may be a part): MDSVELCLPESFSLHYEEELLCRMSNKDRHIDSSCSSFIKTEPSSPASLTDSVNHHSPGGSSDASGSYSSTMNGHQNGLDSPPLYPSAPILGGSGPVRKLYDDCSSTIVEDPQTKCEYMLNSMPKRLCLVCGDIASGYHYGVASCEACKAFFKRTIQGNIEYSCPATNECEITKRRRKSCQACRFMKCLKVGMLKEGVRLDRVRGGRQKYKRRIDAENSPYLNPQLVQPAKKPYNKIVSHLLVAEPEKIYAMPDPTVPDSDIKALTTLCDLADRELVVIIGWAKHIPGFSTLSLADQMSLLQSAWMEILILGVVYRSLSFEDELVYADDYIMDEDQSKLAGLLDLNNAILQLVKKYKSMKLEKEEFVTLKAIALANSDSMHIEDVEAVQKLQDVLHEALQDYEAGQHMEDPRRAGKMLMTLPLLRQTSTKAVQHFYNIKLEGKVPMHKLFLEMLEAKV
Sequence of Bile acid receptor (Homo sapiens) (Q96RI1 whole entry, looked up, the tested form may be a part): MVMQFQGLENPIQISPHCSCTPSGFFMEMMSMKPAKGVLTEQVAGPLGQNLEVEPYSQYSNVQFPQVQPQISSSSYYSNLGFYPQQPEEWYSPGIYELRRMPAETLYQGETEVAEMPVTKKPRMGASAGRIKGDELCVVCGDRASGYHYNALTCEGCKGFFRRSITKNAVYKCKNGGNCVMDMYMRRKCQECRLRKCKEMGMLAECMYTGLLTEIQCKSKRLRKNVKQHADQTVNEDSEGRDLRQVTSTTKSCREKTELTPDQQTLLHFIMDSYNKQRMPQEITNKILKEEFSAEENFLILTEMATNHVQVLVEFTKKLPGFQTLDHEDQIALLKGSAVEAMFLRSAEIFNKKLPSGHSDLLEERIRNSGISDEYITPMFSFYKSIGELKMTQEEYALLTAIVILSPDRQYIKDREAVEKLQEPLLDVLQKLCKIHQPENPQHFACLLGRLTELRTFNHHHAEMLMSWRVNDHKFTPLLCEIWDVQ

CCC(C)c1cc([N+](=O)[O-])cc([N+](=O)[O-])c1OC(=O)C=C(C)C (centres undefined)
inactive: [10]
active: [1] 6.83 µM | [2] 30.4 µM | [3] 35.3 µM | [4] 5.79 µM | [5] 35.1 µM | [6] 11 µM | [7] 31.9 µM | [8] 6.13 µM | [9] 20 µM

O=[N+]([O-])c1cc(C(F)(F)F)c(Cl)c([N+](=O)[O-])c1Cl
active: [12] 53.3 µM
inactive: [11]

ClCC(Cl)Cl
inactive: [11]

CCCC=NO
active: [11] 43.5 µM
inactive: [12] | [13] | [14] | [15] | [16] | [17]

O=C=Nc1ccccc1
inactive: [18] | [13] | [15] | [16] | [17] | [19] | [20]

Cc1ccc(N(SC(F)(Cl)Cl)S(=O)(=O)N(C)C)cc1
inactive: [18] | [19]

CSc1nc(N=[N+]=[N-])nc(NC(C)C)n1
inactive: [11]

COC(=O)c1ccccc1S(=O)(=O)NC(=O)Nc1nc(C)cc(C)n1
inactive: [19] | [20]

CC1CCCC1.[C-]#[O+].[C-]#[O+].[C-]#[O+].[Mn]
inactive: [14] | [15] | [16]

O=C1Nc2ccc(Cl)cc2C(c2ccccc2)=NC1O (centres undefined)
inactive: [12] | [13] | [14] | [15] | [16] | [17] | [19] | [20]

N#Cc1cc(I)c(O)c(I)c1
inactive: [18] | [19] | [20]

C=CC(=O)OC
inactive: [12]

Cc1ccc(OP(=O)(Oc2ccc(C)cc2)Oc2ccc(C)cc2)cc1 (tested in a mixture with another compound)
active: [14] 15.5 µM
not listed: [11] | [12] | [13] | [16] | [17] | [18]
inactive: all other assays above

COc1cc(OC)nc(Oc2cccc(Oc3nc(OC)cc(OC)n3)c2C(=O)O)n1
inactive: [12] | [13] | [14] | [15] | [16] | [17] | [19] | [20]

Nc1ccc([N+](=O)[O-])cc1N
inactive: [18]

BrCBr
inactive: [11]

N#CCCCCC#N
not listed: [11] | [12] | [13] | [15] | [16] | [18] | [19]
inactive: all other assays above
